This note sets out measurements from PubChem BioAssay AID1508600 (Functional Genomics Laboratory (NCATS/FGL), 2020).

In all, about 53,000 sequences went through this assay and about 3,700 (7%) were called active. This is one part of a sample in which actives are shown more often than they occur. Unmarked numbers belong to inactive results.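 Rule for the calls: active = gene knockdowns whose robust z-score for IL-1 alpha signal is at least 2 or at most -2, so actives lie on both sides; inactive = the rest.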

The experiment in a line: Components of the Cytosolic LPS Sensing Pathway: Gene Identification via Genome-wide siRNA Screen.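 Note: robust z of the log signal after scaling to non-targeting control siRNA wells of the plate.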 Conditions: RAW264.7 macrophages, IL-1a HTRF, actives lie on both sides, screened at 100 nM (by protocol), cells primed 5 h with Pam3CSK4 first. In outline: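 RAW264.7; siRNA 100 nM final, RNAiMAX, 48h 37 degrees C; Pam3CSK4 5 h; LipidA + TransIT-TKO 24 h; IL-1a HTRF; CellTiter-Glo viability; robust z vs negative-control median.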
(Time-resolved FRET reads energy transfer from a long-lived donor to a nearby acceptor.)
With GCAGUUUGUGGAUAUGUCATT against Treh, the z-score was 0.604. The same measure for GGACGGUCUUGCCUUCUUCTT against Fam222a: 0.901. In the case of GGCAACUUGGGAGUUUCACTT against Kcnab1, the z-score is 1.41. The value for GGAGCUUGCUCAGACUACUTT against Cct8 was -0.914; that for GGUCAUGGCUGGAUUUCUUTT against Olfr1462 was -2.42 (active); that for GGCCUCUCAAAAUCUUCCUTT against Galnt11 was -1.46. The same measure for GGCAGUGAGAGUCACAAGATT against Cdipt: -1.74; for CGGAAGAAGUUAUUUAGAATT against 1700006J14Rik: 0.87. Take GGAGAGUGAUGAACAGAUGTT against Pctp: the z-score is 2.21 (active). The same measure for GGUCAACAAGCAUGCAUUUTT against Wars: -1.65; for CCCUAUAAGCAACUUAUGCTT against Tor1aip1: -0.115. The value for GCACCUGGAGUACAUAAAATT against Sh2d1a was -0.854. For GGAAGUAGGCAGCAUCAUCTT against Pcbp1, the z-score is 1.13. Take GCUAUUUAUCACCAAGACATT against Plpp6: the z-score was -1.64. On to GGAGAUUUUCCAGAGGCUGTT against Josd1, for which the z-score is -2.24 (active). Consider GCAGCUAACUCCAAGUCAGTT against Tfam, for which the z-score was -1.42. For GCCUAUGGGUCAUUUCAAATT against Dock11, the z-score was -0.968. The same measure for GGAGUCUGUGAACAAUCUCTT against Mx2: 0.0232; for GGCAAAAAUGAGAAAGAGATT against Hebp2: -0.643; for GGGUUUUAUCAGCUAAAAATT against Plppr4: 2.29 (active). For the sequence GGAAAUCACCAUGCCCUCUTT against S100a8, the z-score is -0.0382.

Take GGGAAACAAGCAUCUUCUGTT against Bmp5: the z-score is -0.474.

Turning to GGAAGGUAUCUGAGGUCCGTT against 2810408A11Rik, the z-score is -0.106.

In the case of GGCAGAAGUGGAAAAACAATT against Tmco1, the z-score was -0.417. The value for “GGCCAUCAGAGUCAACUGUTT against Immt” was -0.285; that for CGAGCAAUGUUAAAAAUGATT against Slain2 was -0.993; that for GGUUUUUGCUGAGUCUUGCTT against Olfr299 was 0.00611. For the sequence CGGACUUGAGAGCAGAACCTT against Oit1, the z-score is 2.02 (active). The same measure for GCAAGUCAGCUACAACUGUTT against Rnasek: 0.0313.

As to GGACCACUCUGAAUAAGACTT against Ttc12, the z-score is -1.3. As for GGGAAAAACUCUGUGUGUATT against Coasy, the z-score was -0.25. In the case of “GGUUUCGUCUUGAUAUCUATT against Trpc1”, the z-score is -0.417. For GAAGGCCAAUGAUCGGGAGTT against Neurog3, the z-score is -2.1 (active).

With ACAAAGAAGCGAUUUCUAUTT against Wtip, the z-score is 1.32. The value for GCUAUAGCGCGGAAAUGGATT against Dclk3 was -0.531; that for GGUACUUUUAUCUUAGCUATT against Paral1 was 0.0889. With GGCCAACUCUAUUUUGAAGTT against Lrp2bp, the z-score was 0.362. The same measure for GCUUAGAAAUCUUAUCCCATT against Hnrnpc: -1.19. The same measure for GGUUUUGACAUCACAUUCUTT against Mtfr2: 1.34; for GCUGUACCCGAAUGAGUUUTT against Mgat2: 2.54 (active).

Consider GGAAAUGUUGAAUCUUGCUTT against Mfsd4a, for which the z-score is 0.0725.

In the case of GGCAUGCUUGGCUUAUUUGTT against Kcnk4, the z-score is 0.0317.

As to GCCCUAUAUAUCAUUCUAGTT against Rhoa, the z-score was 1.12. The value for GCUUAAGUGUGAUACAGUGTT against Rars2 was 2.45 (active); that for GCUGUACGUAGAUUCCAGATT against Mmp21 was 1.48; that for GGAAGGACAAAGAAAGCCUTT against Fbxw4 was -0.286. With GGGAAGCUGAUUAUACAUUTT against Serpinf1, the z-score was 3.22 (active).

For the sequence GGUACAGUUACGGUCAAAUTT against Zfp952, the z-score is 0.739. On to CCGUGGGUUUUUUGAAUCUTT against Slc6a1, for which the z-score is 2.63 (active). The same measure for GGAACAAUGGGUUCAUUUUTT against Ifi203: 0.136; for GCAAAGUUGGUGACGUGAUTT against Pole2: -2.15 (active); for GCCGUUCAUUUCAACCGUGTT against Wdr5: -0.0339. GGUGUUACAGAUGUACCGATT against Nfkbid: the z-score is 0.0859. The same measure for GGAGCAGACUUUAAAAUGATT against Stau1: -0.626; for GGCAAGAAAGGACCAAUGGTT against Cln8: 0.206; for GGAGUCUCCCAAAUGAAGATT against Son: -2.84 (active). Turning to GUGGCAGCUGACAUGAAUGTT against Plac8, the z-score is -0.138. The same measure for GGAAAUGUGGAAUACACCGTT against Prl7a2: 1.39. Regarding CCAUAUGUGCUCACCUUUATT against Marveld2, the z-score was -0.641.

Take CCAUGGCCAAGAACUAGUUTT against Hp: the z-score was 1.26. The value for GGCCAGAAUAUCAUCGUCATT against Rbks was -0.163; that for GGGCAAAAUACAAAAGGAGTT against Mlph was -0.9; that for GCCUACUCCCAAGAGGAAATT against Gprc5a was 2.32 (active). Consider GCCACAACUUAAUUUUCUGTT against Nav3, for which the z-score is -0.305. As to GGACCCUUUCUUUGAUAUGTT against Rpe, the z-score is 1.01. The value for CGCGGAGGUCUCUCUUAUUTT against Prss39 was 2.22 (active); that for GGUUACCUCCACCAGAUCATT against Avpi1 was -0.326. As to GGAGCUCCUGUACGACUAUTT against Kmt5a, the z-score is -1.66. For GGAGGAACUCCUAAAGAAGTT against Galntl5, the z-score was -0.511.

Regarding CGAAAGCUAAACUAAAAGATT against Stimate, the z-score was 0.539. Turning to GGUUCCUACGAGUUCACUGTT against B130024G19Rik, the z-score was -2.76 (active).

As to GCAUGAUGAUGGAGACCGATT against Sox1, the z-score was -1.06. The same measure for GGCAGAAUAUGAGUUUGAUTT against Camk1d: -0.161.

As for GGAAAGCACUUUUAUUCCUTT against Sgip1, the z-score was -0.901.

With GAACUCUUCCAGUGGAAGUTT against Dctpp1, the z-score is -1.5.

On to CGCAGGUAAUUUGUUUGUGTT against Mtnr1b, for which the z-score was 1.16. With GGACAUGAUCGACGACUACTT against Zfyve28, the z-score was 0.109. Consider GGCUAUCUACCAUUAUAUGTT against Ifit2, for which the z-score is -0.607. The same measure for GAUGAAGAGGCAGGCCAAGTT against Nkx2-4: 2.63 (active); for CGAGGAUGCUUUUUAAAAATT against Inip: -0.0653; for GAGUCUUACAUCAAGAAGATT against 9230106D20Rik: 0.538.

CCGAAGCUUUAUCUUCUAUTT against Pkd2: the z-score is -0.719. Consider GGCAGCGAAAGUUUUCAAGTT against Pcdhga12, for which the z-score is 0.721. The same measure for GGGCUAUGCAGACCUGUACTT against Cyb561: -2.45 (active); for GGUCAUGGCUACUUCAUCCTT against Dok7: 0.583; for GGAGUGAAGGCCAGCUGAATT against Son: -0.848. The value for GCGGCUCUUACGAGGUUUATT against Upk3a was 0.024; that for GCAAGUAACUACCAGAGUATT against Cfap20 was -0.488; that for GGGAAGGAGAGUAUUCCAATT against Mrpl14 was 3.44 (active). As for CCCACAGAAUCACUCCAAGTT against Utp14a, the z-score was -0.211.

GGUCUGAUAACUCUGGAGGTT against Snf8: the z-score is -0.0859. GCCAACCUUCAAGGAAUAUTT against Cyp2b10: the z-score was 1.4. For the sequence CCUCACCAGGUAAAUUUUUTT against Ro60, the z-score was -1.25. The value for GGCAACAUUAGAAGACAGUTT against Tfb1m was -0.591; that for CCGCGCCGUUGAUUCAUUUTT against Spata17 was 1.08.

With GCGUGUAGGAAUAAUACCUTT against Psmc6, the z-score was -2.66 (active). In the case of GGAUGUUGAUUUUCAUGGUTT against Grpel2, the z-score is 1.13. For the sequence GGAUUGUUUAUCUGUCUUCTT against Cyp3a44, the z-score is -1.05.

Take GGAAGAAUUUAAGAAGUUCTT against Pdia3: the z-score is 1.24. In the case of CCAAUAAAAUUGGUGUUCCTT against H13, the z-score was 0.18.

With CGGCCUCCAUGUUAAGAUATT against Csf2rb2, the z-score was -0.249. The value for GGCUCUAAUGUAAUGAAUCTT against Fgf10 was 0.259; that for CGUGCCACUUUUACCGUCCTT against Zdhhc8 was -2.43 (active). The same measure for GGAGUUUGGAAUAAAAAGGTT against Flt3: -0.173. The value for GGCUUCAAAGGCAAAGUUCTT against Fbf1 was -1.5; that for GGUUGUAGGAAGAAGAGAATT against Olfr957 was -0.798; that for GGCUUCUGGACCUCAAACATT against Zfp92 was -2.14 (active).

Consider GGGAUCUGGAUUUAAUUUGTT against Arf5, for which the z-score is 0.523.
